# The antibiotic and cytotoxicity screens of Wong et al. (2023)
# Among all 39,000 compounds or so, about 3,300 (8.5%) were called active. Many of the other results were omitted from the sample, so actives are more common in it than they were.
# Test system: HepG2
# Assay: cytotoxicity call (relative viability < 0.9)
# Settings: 10 µM
row,Structure (SMILES),cytotoxicity call
1,COc1ccc(S(=O)(=O)N(C)C[C@@H]2Oc3ccc(NS(=O)(=O)c4ccccc4)cc3CC(=O)N([C@H](C)CO)C[C@H]2C)cc1,inactive
2,COc1ccc(NC(=O)Nc2ccc3c(c2)C(=O)N([C@H](C)CO)C[C@H](C)[C@H](CN(C)C(=O)Nc2cccc4ccccc24)O3)cc1,inactive
3,COc1cc(CN2CCC(C(=O)N[C@@H](c3ccc(F)cc3)c3ccc4ccccc4n3)CC2)cc(OC)c1,active
4,COCC(=O)N1CC[C@]2(CC1)CN([C@H](CO)c1c2c2ccc(cc2n1C)OC)C(=O)CN1CCOCC1,inactive
5,COc1ccc(S(=O)(=O)N(C)C[C@H]2OCCCC[C@H](C)Oc3ccc(NC(=O)Nc4cccc5ccccc45)cc3C(=O)N([C@H](C)CO)C[C@@H]2C)cc1,inactive
6,C[C@@H]1CN([C@@H](C)CO)C(=O)c2cc(NC(=O)Nc3ccc(F)cc3)ccc2O[C@@H](C)CCCCO[C@@H]1CN(C)Cc1ccc2c(c1)OCO2,active
7,COc1cc2nc(N3CCN(C(=O)c4ccco4)CC3)nc(N)c2cc1OC.Cl,active
8,C[C@@H]1CN([C@H](C)CO)C(=O)c2cc(NC(=O)Nc3ccc(C(F)(F)F)cc3)ccc2O[C@@H](C)CCCCO[C@H]1CN(C)C,inactive
9,C[C@@H]1CN([C@@H](C)CO)C(=O)Cc2cc(NC(=O)Nc3cccc4ccccc34)ccc2O[C@@H]1CN(C)Cc1ccc(Cl)c(Cl)c1,active
10,C[C@H]1CCCCO[C@@H](CN(C)C(=O)Nc2ccc3c(c2)OCO3)[C@@H](C)CN([C@@H](C)CO)C(=O)c2cc(NC(=O)Nc3ccccc3)ccc2O1,inactive
11,C#CC1(O)CCC2C3CCc4cc(OC5CCCC5)ccc4C3CCC21C (stereo not drawn),inactive
12,C[C@H](N)c1ccc(Cl)cc1,inactive
13,C[C@H](CO)N1C[C@H](C)[C@@H](CN(C)S(=O)(=O)c2cn(C)cn2)Oc2ccc(NS(=O)(=O)c3cn(C)cn3)cc2CC1=O,inactive
14,C[C@@H]1CN([C@@H](C)CO)C(=O)c2cc(NC(=O)c3ccccc3)ccc2O[C@@H](C)CCCCO[C@@H]1CN(C)S(=O)(=O)c1ccc(Cl)cc1,inactive
15,Cc1nc(-c2ccccc2)cs1,inactive
16,NCCCC[C@@H]1NC(=O)[C@H]2C[C@@H](C(=O)NCc3ccc(F)cc3)[C@@H](c3cccc(OCCO)c3)N2C1=O,inactive
17,O=C(C[C@@H]1CC[C@@H](NS(=O)(=O)c2ccccc2F)[C@@H](CO)O1)NCCCN1CCOCC1,inactive
18,C[C@@H]1CCCCO[C@@H](CN(C)C)[C@H](C)CN([C@H](C)CO)C(=O)c2cc(NC(=O)CCCCCC(=O)Nc3ccccc3N)ccc2O1,inactive
19,COc1ccc(S(=O)(=O)N(C)C[C@@H]2OCCCC[C@@H](C)Oc3ccc(NC(=O)Nc4c(C)noc4C)cc3C(=O)N([C@@H](C)CO)C[C@H]2C)cc1,inactive
20,C[C@H]1COC(=O)[C@H](Cc2ccc(F)cc2)CC=CC[C@@H](CC(=O)N[C@H](CO)Cc2ccccc2)C(=O)N1,inactive
21,Cc1ccc(C(=O)C(C)CN2CCCCC2)cc1.Cl (stereo not drawn),inactive

row,Structure (SMILES),cytotoxicity call
1,COc1ccccc1-c1ccc2c(c1)O[C@H](CN(C)CC1CCOCC1)[C@@H](C)CN([C@H](C)CO)S2(=O)=O,inactive
2,CC(C)NC(=O)Nc1ccc2c(c1)CC(=O)N([C@H](C)CO)C[C@@H](C)[C@@H](CN(C)Cc1ccc(Oc3ccccc3)cc1)O2,active
3,Cc1ccc(S(=O)(=O)Nc2ccc3c(c2)C(=O)N([C@H](C)CO)C[C@H](C)[C@H](CN(C)Cc2ccc(C(F)(F)F)cc2)OCCCC[C@@H](C)O3)cc1,active
4,CCN(CC)CCNC(=O)COc1ccc(OC)cc1.Cl,inactive
5,NC(=O)NCCC[C@H](N)C(=O)O,inactive
6,Cc1nsc(-c2ccccc2)n1,inactive
7,C[C@@H]1CN([C@H](C)CO)C(=O)c2cc(NC(=O)Nc3ccccc3)ccc2O[C@@H](C)CCCCO[C@@H]1CN(C)Cc1ccc(Cl)c(Cl)c1,active
8,CCCC(=O)N(CCc1c[nH]c2ccccc12)[C@@H]1CC(C(=O)NCCO)=C[C@H](Oc2c(I)cc(CO)cc2OC)[C@H]1O,inactive
9,COc1ccc(NC(=O)Nc2ccc3c(c2)C(=O)N([C@H](C)CO)C[C@@H](C)[C@@H](CN(C)S(=O)(=O)c2ccc(F)cc2)OCCCC[C@H](C)O3)cc1,inactive
10,C[C@H](CO)N1C[C@H](C)[C@H](CN(C)CC2CCCCC2)Oc2c(NC(=O)Nc3ccc(C(F)(F)F)cc3)cccc2C1=O,inactive
11,C[C@H](CO)N1C[C@H](C)[C@H](CN(C)Cc2ccccc2)Oc2ccc(NC(=O)Nc3ccc(C(F)(F)F)cc3)cc2C1=O,active
12,C[C@H](CO)N1C[C@H](C)[C@@H](CN(C)S(=O)(=O)c2ccc(F)cc2)Oc2ccc(NS(=O)(=O)c3ccccc3)cc2CC1=O,inactive
13,COc1ccc(CN(C)C[C@H]2OCCCC[C@@H](C)Oc3ccc(NS(=O)(=O)c4ccc(Cl)cc4)cc3C(=O)N([C@@H](C)CO)C[C@H]2C)cc1,active
14,CC(C)NC(=O)N(C)C[C@@H]1Oc2ccc(NC(=O)NC3CCCCC3)cc2CC(=O)N([C@H](C)CO)C[C@H]1C,inactive
15,C[C@@H]1COC(=O)[C@@H](NC(=O)OCC2c3ccccc3-c3ccccc32)CC=CC[C@H](CC(=O)NCCO)C(=O)N1,inactive
16,C[C@H](CO)N1C[C@H](C)[C@H](CN(C)C(=O)Nc2cccc(Cl)c2Cl)OCc2ccccc2-c2ccccc2C1=O,inactive
17,COc1ccc([Si](C)(C)[C@@H]2[C@@H](CC(=O)N3Cc4ccccc4C[C@H]3CO)O[C@]3(C(=O)N(C)c4c(Br)cc(C)cc43)[C@H]2C)cc1,inactive
18,C[C@@H]1CN([C@@H](C)CO)C(=O)c2cc(NC(=O)Cn3cnnn3)ccc2O[C@H]1CN(C)C(=O)Nc1ccc2c(c1)OCO2,inactive
19,C[C@H]1CN([C@@H](C)CO)C(=O)c2cc(C#CCc3ccccc3)cnc2O[C@@H]1CN(C)CC1CCOCC1,inactive
20,COc1ccc(CN2C[C@@H](C)[C@H](OC)CN(C)C(=O)c3ccc(NC(=O)c4nc5ccccc5s4)cc3OC[C@@H]2C)cc1,inactive
21,COC(=O)N[C@H](C(=O)N1CC2(CC2)C[C@H]1c1nc(-c2ccc3c(c2)C(F)(F)c2cc(-c4ccc5nc([C@@H]6[C@H]7CC[C@H](C7)N6C(=O)[C@@H](NC(=O)OC)C(C)C)[nH]c5c4)ccc2-3)c[nH]1)C(C)C,inactive

row,Structure (SMILES),cytotoxicity call
1,C[C@@H]1CCCCO[C@@H](CN(C)C(=O)C2CCCCC2)[C@@H](C)CN([C@H](C)CO)C(=O)c2cc(NS(=O)(=O)c3cccs3)ccc2O1,active
2,CN(C)CCNC(=O)[C@H]1Cn2ccnc2C2(CCN(Cc3nccs3)CC2)O1,inactive
3,C[C@@H]1CCCCO[C@@H](CN(C)Cc2ccc3c(c2)OCO3)[C@@H](C)CN([C@H](C)CO)C(=O)c2cc(NC(=O)Nc3ccccc3)ccc2O1,inactive
4,CCCNC(=O)N(C)C[C@@H]1Oc2cc(-c3ccc(C)cc3)ccc2S(=O)(=O)N([C@H](C)CO)C[C@@H]1C,inactive
5,COc1ccc(S(=O)(=O)Nc2ccc3c(c2)CC(=O)N([C@H](C)CO)C[C@@H](C)[C@H](CN(C)S(=O)(=O)c2ccc(C)cc2)O3)cc1,inactive
6,COc1ccc(CN(C)C[C@@H]2Oc3ccc(NC(=O)Nc4cccc5ccccc45)cc3CC(=O)N([C@@H](C)CO)C[C@@H]2C)cc1,active
7,c1cnc2c(SCc3nc4ccccc4s3)cccc2c1,active
8,Cn1cnc(CCNC(=O)C[C@@H]2CC[C@@H]3[C@H](COC[C@@H](O)CN3C(=O)Nc3ccc(C(F)(F)F)cc3)O2)c1,inactive
9,C[C@@H]1CN([C@H](C)CO)C(=O)c2cccc(NS(C)(=O)=O)c2O[C@H]1CN(C)C(=O)Nc1ccc(F)cc1,inactive
10,COCC(=O)N(C)C[C@H]1Oc2cc(-c3ccc(C#N)cc3)ccc2S(=O)(=O)N([C@H](C)CO)C[C@@H]1C,inactive
11,Cn1c(=O)[nH]c2ccccc21,inactive
12,C[C@H]1CCCCO[C@H](CN(C)C(=O)Nc2cccc3ccccc23)[C@@H](C)CN([C@@H](C)CO)C(=O)c2cc(NS(=O)(=O)c3cn(C)cn3)ccc2O1,inactive
13,C[C@@H]1CN([C@@H](C)CO)C(=O)CCCn2cc(nn2)CO[C@@H]1CN(C)C(=O)Nc1cccc2ccccc12,inactive
14,Nc1ccc(C(=O)O)cc1,inactive
15,Cc1noc(C)c1S(=O)(=O)Nc1ccc2c(c1)C(=O)N([C@H](C)CO)C[C@H](C)[C@H](CN(C)C(=O)Nc1ccccc1)O2,inactive
16,C[C@@H]1CN([C@H](C)CO)C(=O)c2cc(NS(=O)(=O)c3ccc(F)cc3)ccc2O[C@@H](C)CCCCO[C@H]1CN(C)CC1CCCCC1,active
17,C[C@@H]1CCCCO[C@H](CN(C)Cc2ccc(C(F)(F)F)cc2)[C@@H](C)CN([C@H](C)CO)C(=O)c2cc(NS(C)(=O)=O)ccc2O1,inactive
18,C[C@H](NC(=O)C[C@H]1C[C@H]2c3cc(NC(=O)Nc4ccc(C(F)(F)F)cc4)ccc3O[C@H]2[C@@H](CO)O1)c1ccccc1,inactive
19,CCS(=O)(=O)N1C[C@]2(CN(Cc3cccc(c3)Cl)[C@H](CO)c3c2c2ccc(cc2n3C)OC)C1,inactive
20,Cc1cc(C(=O)c2cc3cc(Cl)ccc3o2)ccc1Cl,inactive
21,COc1ccc(CNC(=O)C[C@H]2C[C@H]3c4cc(NS(=O)(=O)c5ccc(F)cc5)ccc4O[C@H]3[C@H](CO)O2)cc1,inactive
